# Assay results taken from PubChem BioAssay (Tox21).
# Records with an inconclusive call do not appear. A call without a number means that no potency is given here. Activity calls are given as the source filed them. Calls follow the shape of the dose curve; as a rule, active = well fitted cell-killing curve with a large enough effect in the repeat runs; inconclusive = weak or mixed curves, or effect the other way; inactive = no such curve, though single readings can be large or run the other way.
# Test: Caspase-3/7 induction in CHO-K1 cells by small molecules, qHTS cell viability counter screen (AID 1346979); also: nearly all actives have a fitted effect of over 35% in size
# Conditions: CellTiter-Fluor fluorescence, 17 h; series mostly up to 92.4 µM
# Description: National Center for Advancing Translational Sciences [NCATS]
# NIH Chemical Genomics Center [NCGC]
# U.S. Environmental Protection Agency [EPA]
# National Institutes of Environmental Health Sciences [NIEHS]
# National Toxicology Program [NTP]
# U.S. Food and Drug Administration [FDA]
# Apoptosis is a process of programmed cell death and plays a central role in the development of multicellular organisms. It is a highly regulated process and induces cell death by activating caspases, which are the members of cysteine aspartic acid-specific protease (caspase) family. Caspases involved in apoptosis are classified by their mechanism of action as initiator caspases (caspase-2, -8, -9 and -10) and executioner caspases (caspase-3, -6, and -7). Inhibition of apoptosis results in number of cancers, autoimmune diseases, inflammatory diseases and viral infection. To identify small molecule compounds that induce apoptosis, a homogeneous, luminescent Caspase-Glo 3/7 assay was used. Wild type CHO-K1 cells were used to screen Tox21 libraries for identifying caspase-3/7 activity inducers. Also cytotoxicity of the compounds was tested in parallel by measuring the cell viability using CellTiter-Fluor assay system in the same wells.
# Tox21 Assay Protocol Summary:
# CHO-K1 cells were dispensed at 1,500 per well in 5uL of culture medium into white solid bottom 1536-well plates (Corning Life Sciences, Corning, NY) using a Multidrop Combi (Thermo Scientific, Waltham, MA) dispenser. The assay plates were incubated at 37 C and 5% CO2 for 5hr, and then 23nL of compounds dissolved in DMSO and positive control were transferred using a Pintool station (Wako, San Diego, CA). The assay plates were incubated at 37C and 5% CO2 for 17hr. For cytotoxicity read, after 16hr incubation at 37C, 1uL CellTiter-Fluor reagent (Promega Corporation, Madison, WI) was added to each well of the assay plates using Flying Reagent Dispenser (FRD, Aurora Discovery, San Diego, CA). After 1hr incubation at 37C and 5% CO2, the fluorescence signal was quantified using a ViewLux plate reader (PerkinElmer, Shelton, CT).
# Potency is read from the fitted curve at half-maximal effect.
row,SMILES,Potency
1,CNC(=O)N(c1ccccc1)c1ccccc1,43.5 µM (active)
2,CCCOC(=O)c1ccc(N)cc1,inactive
3,OC(CCCN1CCCCC1)(c1ccccc1)c1ccccc1,inactive
4,Cc1ccc(Nc2nccc(N(C)c3ccc4c(C)n(C)nc4c3)n2)cc1S(N)(=O)=O,26.6 µM (active)
5,Cc1oc(C)c(C(=O)Nc2ccccc2)c1C,27.3 µM (active)
6,CCOc1cc(N)c(Cl)cc1C(=O)NCC1CN(Cc2ccc(F)cc2)CCO1 (stereo not given),inactive
7,CCc1cccc(N(C)C(N)=Nc2cccc3ccccc23)c1,inactive
8,O=C(O)c1cccc(O)c1,inactive
9,CCCCN(CCCC)C(=S)SSC(=S)N(CCCC)CCCC,27 µM (active)
10,CCOC(=O)OCC,inactive
11,CNCCCC1c2ccccc2C=Cc2ccccc21,26.6 µM (active)
12,CCOC(=O)/C=C/C(=O)O,inactive
13,CC1=CC(O)CC(C)(C)C1 (stereo not given),inactive
14,O=c1[nH]c2ccc(S(=O)CCN3CCC(Cc4ccc(F)cc4)CC3)cc2o1 (stereo not given),54.5 µM (active)
15,Nc1ccc(S(=O)(=O)O)c(N)c1,inactive
16,COCCOC(=O)C1=C(C)NC(C)=C(C(=O)OC/C=C/c2ccccc2)C1c1cccc([N+](=O)[O-])c1 (stereo not given),26.6 µM (active)
17,C=CC(=C)CCCC(C)(C)OC(C)=O,inactive
18,O=C(N/N=C/c1ccc([N+](=O)[O-])o1)c1ccc(O)cc1,23.7 µM (active)
19,CC(=N\O)/C(C)=N/O,inactive
20,CN(C)C(=O)Nc1ccc(Oc2ccc(Cl)cc2)cc1,54.5 µM (active)

row,SMILES,Potency
1,CC1=NN(c2ccc(C(=O)O)cc2)C(=O)C1,inactive
2,CCCC1C(CC)=CC(CC)=CN1c1ccccc1 (stereo not given),inactive
3,COc1cc2[nH]c(=O)[nH]c(=O)c2cc1OC,inactive
4,Nc1nccs1,inactive
5,Cc1ccc(S)cc1,inactive
6,CC(C)(C)C(=O)O,inactive
7,O=[N+]([O-])c1cccc(S(=O)(=O)NCCNS(=O)(=O)c2cccc([N+](=O)[O-])c2)c1,inactive
8,Cc1occc1C(=O)Nc1ccc(C(=O)N2CCC(F)(F)/C(=C\C(=O)N3CCC(N4CCCCC4)CC3)c3ccccc32)cc1,inactive
9,CC(=O)OCC(=O)[C@H]1CC[C@H]2[C@@H]3CCC4=CC(=O)CC[C@]4(C)[C@H]3CC[C@]12C,inactive
10,CC#N,inactive
11,O=C(O)Cc1ccc(-c2ccccc2)cc1,inactive
12,N#C[C@@H]1C[C@@H]2C[C@@H]2N1C(=O)[C@@H](N)C12CC3CC(CC(O)(C3)C1)C2,inactive
13,OCCSc1ccccc1,inactive
14,CCC(C)=O,inactive
15,C[N+]1(C)CCC(=C(c2ccccc2)c2ccccc2)CC1,inactive
16,CCOC(=N)CC(=O)OCC,inactive
17,CN(C(=O)C(Cl)Cl)c1ccc(OC(=O)c2ccco2)cc1,inactive
18,COc1ccccc1N=Nc1c(S(=O)(=O)O)cc2cc(S(=O)(=O)O)cc(NC(C)=O)c2c1O,25.7 µM (active)
19,Cc1cc(OI)c(C(C)C)cc1-c1cc(C(C)C)c(OI)cc1C,inactive
20,CCCCC(CC)COC(=O)COc1ccc(Cl)cc1C (stereo not given),inactive
